Assay outcomes (PubChem)
FMDV antiviral – antivirals against foot and mouth disease virus; Potency, µM (highest dose often 57.9 µM), inactives show top-dose activity change, negative = inhibition, actives largely listed as inhibitors; 410,000 compounds, 1.2% hits; FMDV antiviral cell-based qHTS; AID 1159524; calls by dose curve; tested in HEK293T cells; note: read-out not given here; potency is the fitted concentration of half-maximal effect; nearly all actives have a fitted effect of over 45% in size
HCV inh – blocks hepatitis C virus; Huh7.5.1 HCVcc-Cre infection, luciferase reporter, 44 h; Potency, µM (titrated, usually from 41.8 µM), without a hit: at the highest dose activity change, negative = inhibition, most hits filed as inhibitors; AID 651820; 340,000 compounds, 3.4% hits; active = well fitted inhibition curve with a large enough effect; inconclusive = small, poorly fitted or top-dose-only effect, or another doubt; inactive = no such curve, though single readings can be large or run the other way; note: potency is the fitted concentration of half-maximal effect
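Cells (1,000/well) were plated 4 h before compound, then infected with HCVcc-Cre virus (~0.5 moi). After 44 h further culture, infection was read as luciferase luminescence following a 15 min substrate incubation at room temperature.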
HCMV antiviral – human cytomegalovirus inhibition. HFF cells, HCMV-luciferase reporter, 72 h; hits give low values. activity change, negative = inhibition, % at 57.5 µM. 410,000 compounds, 4.5% hits; in the data active = activity change below about -60%; inconclusive = no clear call, values can overlap the other calls; inactive = above about -39%
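Screen run at 2 compound doses on HFFs infected with reporter HCMV, MOI 1 PFU/cell. Luciferase activity from cell lysates at 72 h post infection gave inhibition relative to buffer-only and Salinomycin wells.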
Lassa entry inh – blocks Lassa virus binding to or entry into cells | 300,000 compounds, 1.2% hits | AID 540256 | Potency, µM (series often up to 37.9 µM), without a hit: top-dose activity change, negative = inhibition, actives largely listed as inhibitors | Lassa virus pseudotype entry inhibition, cell reporter; calls by dose curve; tested in HEK293 cells; note: potency is the fitted concentration of half-maximal effect; nearly all actives have a fitted effect of over 50% in size
Marburg entry inh – blocks Marburg virus binding to or entry into cells. Marburg virus pseudotyped entry inhibition, cell reporter. Potency, µM (doses to about 37.8 µM), inactives show at the highest dose activity change, negative = inhibition, most hits filed as inhibitors. 300,000 compounds, 1.8% hits; calls by dose curve; tested in HEK293 cells; note: potency is the fitted concentration of half-maximal effect
* hit, by the source's call; u = inconclusive; x = no result shown; + = active, no number; [ ] = another dose, or the depositor's remark. Sampled rows, rich in hits. Any-hit rate of the full collection: about 7.9%. % is set by controls: 0 for no effect and ±100 for the full control effect.

SMILES | FMDV antiviral | HCV inh | HCMV antiviral | Lassa entry inh | Marburg entry inh
CCOc1ccc(C(=O)c2oc3ccccc3c2NC(=O)c2cc(-c3ccc(C)cc3)on2)cc1 | -26% | x | -19 | 16%[46.1 µM] | -1%[46.1 µM]
Cc1ccc(Cl)cc1NC(=O)c1sc2nc(-c3ccccc3)cn2c1C | -10% | x | -63* | 13%[46.1 µM] | x
CCc1nc2ccc(C(=O)NCCOc3ccc(OC)cc3)cn2c1N(CCN(C)C)CC1CC1 | -18% | x | -64* | x | x
Cc1ccc(-c2nnc(Oc3cccc(C)c3)c3ccccc23)cc1 | -13% | -8% | -36 | -5% | u
C=CC[C@@H]1C=C[C@H](ON=C[C@@H](C)[C@H](OCc2ccccc2)C(C)C)[C@H](CO)O1 | x | x | x | u | -10%[14.2 µM]
Cc1cc(C)c(S(=O)(=O)N2CCCOC2CNC(=O)C(=O)NCCc2c[nH]c3ccccc23)c(C)c1 (stereo not given) | u | u | -82* | u | u
CCOc1cccc(/C=N/NC(=O)c2ccc3c(c2)OCCO3)c1O | 10% | u | + | u | u
O=C(Nc1ccc(Oc2cccc(C(F)(F)F)c2)nc1)c1ccco1 | u | 10µM* | -72* | -20% | u
CCCNC(=O)OC[C@H]1O[C@H](CCON=CC[C@@H]2C=C[C@H](OC(C)=O)[C@@H](COC(C)=O)O2)C=C[C@H]1Oc1ccc(OC)cc1 | x | x | x | 7%[14.3 µM] | 6%[14.2 µM]
CCc1ccc(/C=C2\SC(=S)N(CCCC(=O)Nc3ccccc3C(=O)O)C2=O)cc1 | 0% | 1% | + | x | x
CC1CCN(c2nc3ccc(C(=O)NCc4ccc(Cl)cc4)cc3s2)CC1 | -12% | x | 40 | 6%[46.1 µM] | 5%[46.1 µM]
Nc1cc(Cl)c2nonc2c1[N+](=O)[O-] | 8.9µM* | 4.5µM* | -95* | u | u
CCOC(=O)COc1ccc(/C=C(\C#N)c2nc3ccc(C)cc3[nH]2)cc1OC | -14% | x | -105* | -3%[46.1 µM] | 0%[46.1 µM]
C#CCN(C[C@H]1[C@H](OC(=O)NC2CCCC2)[C@H](OC(=O)NC2CCCC2)C[C@@H](C(=O)OC)[C@H]1C(=O)OC)S(=O)(=O)c1ccc(C)cc1 | u | x | 5 | x | x
Cc1cc(Nc2ccccc2)c2c([N+](=O)[O-])cc(C)c(C)c2n1 | -18% | u | -81* | -12% | u
COc1ccc2c3c(n(C)c2c1)[C@H](CO)N(Cc1nccs1)CC31CCN(C(=O)CN(C)C)CC1 | x | x | 13 | x | x
CC1CCN(c2ncnc3ccccc23)CC1 | u | 11µM* | -72* | 0% | -1%
CCOc1ccc(NC(=O)c2cc(F)c(F)cc2Cl)cc1OCC | 1% | -23% | -98* | 3% | u
c1ccc(CNc2ncncc2-c2ccc3c(c2)OCO3)cc1 | -1% | x | x | x | x
Cn1c(SCc2cccc([N+](=O)[O-])c2)nc2c(c1=O)SCC2 | 28µM* | u | -72* | u | u
O=C(Nc1ncc(Cc2ccccc2Cl)s1)c1ccc(-c2cccc([N+](=O)[O-])c2)o1 | u | 22µM* | -63* | x | 6%
O=c1cc(Nc2ccc3c(c2)OCO3)[nH]c(=O)n1-c1ccc(Br)cc1 | x | u | -78* | -38% | u
COc1ccc2cc([C@@H](C#N)C3CCCC3)ccc2c1 | x | x | 1 | x | x
CC(C)(C)c1nnc(N/N=C/c2cc(Br)ccc2O)n(N)c1=O | 22µM* | u | -101* | u | u
CCOC(=O)C1CCN(c2cc3c(cc2NC(=O)c2ccccc2F)n(C)c(=O)n3C)CC1 | -20% | 11µM* | 0 | -12%[46.1 µM] | -13%[46.1 µM]
SMILES | FMDV antiviral | HCV inh | HCMV antiviral | Lassa entry inh | Marburg entry inh
COc1ccc(N2CCN(c3ncnc4c3cnn4-c3ccc(C)cc3C)CC2)cc1 | u | 10% | -36 | -25% | 3%
CCOC(=O)c1c(C=O)c(C)n(Cc2ccc(C)cc2)c1C | u | 3.2µM* | -1 | u | u
COc1ccccc1CCNC(=O)C(=O)NCC(c1ccco1)S(=O)(=O)c1ccccc1 (stereo not given) | -28% | x | -32 | -15%[46.1 µM] | x
Cc1oc(-c2cccc(Cl)c2)nc1CS(=O)(=O)CC(=O)NC1CCCC1 | -5% | -7% | -62* | -6%[46.1 µM] | 7%[46.1 µM]
COc1ccccc1NC(=O)c1nc(SCc2ccc(F)cc2)ncc1Cl | -16% | x | 18 | 24%[46.1 µM] | 4%[46.1 µM]
O=C1NCCOC(=O)[C@H](Cc2ccc(F)cc2)CC/C=C/C[C@@H]1CC(=O)N(CCO)Cc1ccccc1 | -27% | 8% | -35 | x | x
Cc1nc2ccccc2c2oc(C(=O)NCC3COc4ccccc4O3)cc12 (stereo not given) | u | 10µM* | u | 21µM* | u
CC(=O)Nc1ccc(NC(=O)C(C)N2CCN(S(=O)(=O)c3ccc(C)cc3)CC2)cc1 (stereo not given) | -6% | 13% | -3 | u | u
CCN(C(=O)NCc1noc2ccccc12)c1cc(C)ccc1C | -13% | x | -13 | -14%[46.1 µM] | x
COc1cccc(-c2csc(NC(=O)Nc3ccccc3)n2)c1 | 25µM* | 11µM* | u | x | x
Cc1cc(C)nc(N2CCCC(C(=O)Nc3ccc4nc(C)c(C)nc4c3)C2)n1 (stereo not given) | -24% | 5.6µM* | 15 | 4% | u
CCN1C(=O)c2ccccc2Sc2ccc(NC(=O)Nc3ccc(C(C)=O)cc3)cc21 | -14% | x | -26 | 18%[46.1 µM] | -25%[46.1 µM]
COc1ccc2c(c1)CCc1c(C(=O)Nc3c(C)nn(Cc4ccccc4C)c3C)noc1-2 | u | x | -66* | u | u
CN1CCc2c(C#N)c(N3CCCCC3)nc(NCc3ccccc3)c2C1 | -24% | u | 46 | u | u
CCOc1ccc(CCNC(=O)c2cn(-c3ccc(OC)cc3)c(=O)c3ccccc23)cc1OCC | -17% | x | -4 | 14%[46.1 µM] | x
COc1ccc(C(=O)NCc2nc(-c3cccc(NC(=O)c4ccc(C)s4)c3)oc2C)cc1 | 9% | x | x | x | x
CCC(=O)OC1=C(C(C)=O)N(Cc2ccccc2)S(=O)(=O)c2ccccc21 | -18% | x | 8 | -21%[46.1 µM] | u
Oc1cc(-c2nc3ccccc3s2)cc2c1OCCN(Cc1cccn1-c1nccs1)C2 | 23% | x | x | x | x
C=CCn1c(SCc2nc3scc(-c4ccccc4)c3c(=O)[nH]2)nnc1-c1ccccc1F | 28µM* | -18% | -15 | -9% | u
CC1(C)Oc2ccc3ccc(=O)oc3c2/C(=C/NNC(N)=O)C1=O | -14% | -14% | -95* | x | x
S=C(Nc1ccccc1)Nc1nc2ccccc2n1CCOc1ccc(Cl)cc1 | 6% | 10µM* | 61 | -8% | u
C=CCNc1nc(-c2ccc([N+](=O)[O-])cc2)cs1 | -3% | u | -69* | -1% | u
CCOC(=O)c1cccc(NC(=O)COc2ccc3c(C)cc(=O)oc3c2)c1 | 1% | x | -25 | 21%[46.1 µM] | x
CCC[C@H]1[C@@H](NC(=O)Nc2ccc(C(C)C)cc2)CC[C@@]23CCCN2C(=O)CCC[C@@H]13 | x | x | 10 | x | x
O=S(=O)(CCSc1ccc(C(F)(F)F)cn1)c1ccccc1 | 14% | -3% | -60* | x | x
CC(=O)Nc1c(C)nn(-c2ccccc2)c1N1CCC(C(=O)NCc2ccc(Cl)cc2)CC1 | -17% | x | -23 | 15%[46.1 µM] | x
COc1ccc(C2CC(c3cccs3)=NN2C(=O)CCl)cc1OC (stereo not given) | u | u | -97* | u | u
